BLM inh: inhibitors of human Bloom syndrome helicase BLM | Potency, µM (titrated, usually from 56.1 µM), usual class: inhibitors | 350,000 tested, 0.2% active | recombinant BLM DNA unwinding, fluorescence dequenching; further: nearly all actives have a fitted effect of over 35% in size
TRb SRC2 PPI: TRbeta-SRC2 interaction inhibition; P10828; TRbeta-SRC2 peptide binding, fluorescence polarization; receptor liganded with 1 µM T3; Potency, µM (series often up to 106 µM), most hits filed as inhibitors; 280,000 tested, 0.065% active; AID 1469; further: nearly all actives have a fitted effect of over 50% in size
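Quantitative HTS by FP: 0.6 uM TRb LBD, 20 nM labeled SRC2 20-mer, 1 uM T3, 5% DMSO; 5 hr ambient incubation; % activity per concentration and potencies from concentration series.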
ERG Ets-DNA blk: blocks human ERG Ets domain binding to DNA. P11308. fluorescence polarization, His-ERG Ets domain / labelled DNA. Potency, µM (highest dose often 76.9 µM), most hits filed as inhibitors. 370,000 tested, 0.028% active; active means well fitted inhibition curve with a large enough effect in the polarisation, with a control signal flat; inconclusive means small, poorly fitted or top-dose-only effect, or effect the other way, or a change in a side signal; inactive means no such curve, though single readings can be large or run the other way; the % refers to the polarisation;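 further: polarization taken with two DNA probes labelled with fluorescein and Texas red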
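His-tagged ERG Ets domain (1 uM in the protein solution; 300mM KCl, 50mM Tris-HCl, 1mM EDTA, 1mM DTT, pH 7.5) received compound, then a probe mix of 5 nM fluorescein-DNA and 100nM Texas-615-DNA. Fluorescence polarization was read for both dyes.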
GoLoco inh red: inhibitors of human Gai1-RGS12 GoLoco interaction (red fluorophore); Gai1:RGS12 GoLoco peptide FP, rhodamine, 10 min; Potency, µM (highest dose often 61.6 µM), actives largely listed as inhibitors; 230,000 tested, 0.44% active; AID 880; active means well fitted inhibition curve with a large enough effect, not every such curve was filed as active; inactive means no such curve, though single readings can be large or run the other way; further: nearly all actives have a fitted effect of over 30% in size
Target sequence (P63096 whole entry, looked up): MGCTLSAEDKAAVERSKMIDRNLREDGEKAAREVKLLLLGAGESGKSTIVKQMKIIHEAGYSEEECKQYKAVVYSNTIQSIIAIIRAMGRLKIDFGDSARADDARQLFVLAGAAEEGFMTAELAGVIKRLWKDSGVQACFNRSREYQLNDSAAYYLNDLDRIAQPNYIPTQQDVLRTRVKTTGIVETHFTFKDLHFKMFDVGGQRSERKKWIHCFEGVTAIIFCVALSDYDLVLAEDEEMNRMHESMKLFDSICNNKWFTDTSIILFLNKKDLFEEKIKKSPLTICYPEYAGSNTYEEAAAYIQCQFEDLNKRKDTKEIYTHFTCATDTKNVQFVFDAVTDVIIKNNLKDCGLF
RECQ1 helicase: inhibitors of human RECQ1 DNA helicase; 240,000 tested, 0.54% active; RECQ1 DNA unwinding, red fluorescence kinetic read; P46063; Potency, µM (doses to about 57.3 µM), actives largely listed as inhibitors; further: nearly all actives have a fitted effect of over 30% in size
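50 nM RECQ1T1 preincubated 15 min with compound in Tris pH 8.0 buffer with MgCl2, DTT, Tween-20 and 2.5 ug/ml poly(dI-dC); started with 200 nM TAMRA/BHQ-2 forked duplex and 2 mM ATP. Unwinding read as fluorescence (525/598 nm), two reads 2 h apart.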
TexasRed fluor: counter-screen for TRb-SRC2 inhibitors: fluorescence interference. Potency, µM (doses to about 106 µM). 280,000 tested, 0.29% active. TRb/SRC2 Texas Red total fluorescence interference; active means well fitted curve in either direction with a large enough effect; inconclusive means small, poorly fitted or top-dose-only effect
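Human TRb ligand-binding domain at 0.6 uM with 20 nM Texas Red SRC2 peptide in Tris buffer containing 1 uM T3 and 5% DMSO, incubated with compound 5 h at ambient temperature. Total fluorescence (555/632 nm) calculated as parallel + 2 × perpendicular.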
Of the large screens only hits and unclear results are named; the others gave an inactive call; [ ] = remark or other dose. Compounds with a hit are over-represented: about 0.71% of the library has one in this group of screens. Unless noted, the call rests on the fitted dose curve; in most records, active means well fitted curve in the direction sought with a large enough effect; inconclusive means small, poorly fitted or top-dose-only effect, or another doubt; inactive means no such curve, though single readings can be large; an effect the other way counts as inactive or inconclusive.

O=C(O)c1cc(-c2ccco2)nn1-c1ccc(Cl)cc1	RECQ1 helicase 22µM
CCOC(=O)CC1(C)OCC(C[N+]2(C)CCCCC2)O1 (configuration not stated)	GoLoco inh red 11µM
Cc1ccc(-c2nc(-c3ccncc3)no2)c(Cl)c1	none (no result: TRb SRC2 PPI, GoLoco inh red, RECQ1 helicase, TexasRed fluor)
O=C(CN1CCN(c2ccc(O)cc2)CC1)Nc1cc(S(=O)(=O)N2CCCCC2)ccc1Cl	none
O=C1C(=Cc2cccn2-c2ccc(O)cc2)C(=O)c2ccccc21	GoLoco inh red 20µM
COc1ccc(-c2noc(-c3ccc(C)cc3Cl)n2)cc1OC	TexasRed fluor 0.13µM[quencher] (no result: GoLoco inh red, RECQ1 helicase)
C[C@]12CC[C@@H]3c4ccc(O)cc4CC[C@H]3[C@@H]1CC[C@H]2O	none (no result: ERG Ets-DNA blk)
CC(C)N1CC2=C(OC(N)=C(C#N)C2c2cccnc2)/C(=C/c2cccnc2)C1 (configuration not stated)	TRb SRC2 PPI 45µM, TexasRed fluor 45µM[fluorescent]
COC(=O)c1ccc(N)cc1O	none
Cc1cccc(NC(=O)CN2C(=O)CCc3ccccc32)c1C	TexasRed fluor 11µM[quencher] (no result: GoLoco inh red, RECQ1 helicase)
O=C(C1CCC1)N1CCc2cc(S(=O)(=O)NCc3ccc(F)cc3)ccc21	none (no result: GoLoco inh red, RECQ1 helicase)
COc1cccc(N2C(=O)CC(Nc3ccc(N4CCOCC4)cc3)C2=O)c1 (configuration not stated)	none (no result: ERG Ets-DNA blk)
CN(C)CCn1c(CO)nc2c1c(=O)n(C)c(=O)n2C	none (no result: BLM inh, TRb SRC2 PPI, ERG Ets-DNA blk, RECQ1 helicase, TexasRed fluor)
O=C1C(=Cc2cccn2-c2ccccc2)C(=O)c2ccccc21	none
Cc1ccccc1NS(=O)(=O)c1ccc(OCCNS(C)(=O)=O)cc1	ERG Ets-DNA blk 7.1µM
CC(=O)c1ccc(OC2C=CC(C#Cc3ccc(Br)cc3)OC2CO)cc1 (configuration not stated)	none (no result: ERG Ets-DNA blk, GoLoco inh red)
COC(=O)c1ccc(=O)c2nc3/c(=C/O)c(O)cc(=O)c3[nH]c12	BLM inh 18µM, TRb SRC2 PPI inconclusive, RECQ1 helicase inconclusive, TexasRed fluor 25µM[quencher]
CCN1CC2=C(OC(N)=C(C#N)C2c2ccccc2)/C(=C\c2ccccc2)C1 (configuration not stated)	TRb SRC2 PPI 45µM, TexasRed fluor 45µM[fluorescent]
Cc1ccc2oc3c(c(=O)c2c1)C(c1ccc(O)cc1)N(CCCN(C)C)C3=O (configuration not stated)	TexasRed fluor 5.6e-05µM[quencher] (no result: GoLoco inh red, RECQ1 helicase)
O=S(=O)(Nc1cccc(Cl)c1)c1ccc2[nH]c3c(c2c1)CCCCCC3	TexasRed fluor 126µM[quencher] (no result: GoLoco inh red, RECQ1 helicase)
Nc1ccc(-c2ccc(Nc3cc(S(=O)(=O)O)c(N)c4c3C(=O)c3ccccc3C4=O)cc2)c(S(=O)(=O)O)c1	none (no result: BLM inh, TRb SRC2 PPI, ERG Ets-DNA blk, RECQ1 helicase, TexasRed fluor)
Cn1nnnc1SCC1=C(C(=O)O)N2C(=O)C(NC(=O)Cn3nc(C(F)F)cc3C3CC3)C2SC1 (configuration not stated)	none
[O][C@H]1[C@@H](O)[C@@H](CO)O[C@@H](O[C@@H]2[C@@H]3OC[C@H]2O[C@H](O[C@@H]2[C@@H](O)[C@H](C[C@@H]4[C@@H]5OC[C@H]4O[CH][C@@H]5O)O[C@H](CO)[C@@H]2OS(=O)(=O)O)[C@@H]3OS(=O)(=O)O)[C@@H]1O	BLM inh inconclusive, RECQ1 helicase 4µM (no result: ERG Ets-DNA blk)
Cc1noc(C)c1-c1ccc2ncnc(NCc3cccc(C(F)(F)F)c3)c2c1	none (no result: ERG Ets-DNA blk, GoLoco inh red)
COc1cc2ccccc2cc1C(=O)NC(=S)Nc1ccc(C(=O)O)cc1	none (no result: TRb SRC2 PPI, GoLoco inh red, RECQ1 helicase, TexasRed fluor)
CC(=O)Nc1ccc(S(=O)(=O)NC2=NCN(C(C)C)CN2)cc1	TexasRed fluor 13µM[quencher] (no result: GoLoco inh red, RECQ1 helicase)
Cc1ccc(CNCc2ccccc2)s1	TexasRed fluor 18µM[quencher] (no result: GoLoco inh red, RECQ1 helicase)
CCc1ccccc1NC(=O)Cn1ccn(Cc2ccccc2)c(=O)c1=O	none (no result: GoLoco inh red, RECQ1 helicase)
Cc1ccc(C(=O)O)cc1-c1ccc(/C=C2/NC(=O)N(c3ccccc3)C2=O)o1	RECQ1 helicase 18µM
Nc1c(/C=C2/C=CC(=O)C(O)=C2)c(=O)nc2sc(CC(=O)N3CCCCC3)nn12	BLM inh 28µM (no result: TRb SRC2 PPI, GoLoco inh red, RECQ1 helicase, TexasRed fluor)
O=C1N(Cc2cccnc2)C[C@@H]2C[C@@H](c3ccccc3C(F)(F)F)N3CCC[C@@]123	ERG Ets-DNA blk 32µM
COc1ccc(OCC(O)CN2C(=O)c3ccccc3C2=O)cc1 (configuration not stated)	ERG Ets-DNA blk 13µM (no result: TRb SRC2 PPI, GoLoco inh red, RECQ1 helicase, TexasRed fluor)
CCOc1ccccc1NC(=O)Cn1ccn(Cc2ccc(C)cc2)c(=O)c1=O	none (no result: GoLoco inh red, RECQ1 helicase)
Cc1cc(C(=O)O)ccc1-c1ccc(/C=C2\NC(=O)N(Cc3ccccc3Cl)C2=O)o1	none
CC1=NN(c2ccccc2)C(=O)/C1=C/c1ccc(-c2ccc(C)c(C(=O)O)c2)o1	none (no result: BLM inh, TRb SRC2 PPI, GoLoco inh red, RECQ1 helicase, TexasRed fluor)
O=C1N/C(=C/c2ccco2)C(=O)N1Cc1ccccc1F	RECQ1 helicase 11µM
O=[N+]([O-])c1cc2c(cc1/C=N/n1c(-c3ccccc3)n[nH]c1=S)OCO2	BLM inh 18µM
Cc1ccccc1-n1c(C)cc(/C=N/Nc2ccc([N+](=O)[O-])cn2)c1C	GoLoco inh red 3.2µM
Nc1c(/C=C2/C=CC(=O)C(O)=C2)c(=O)nc2sc(CC(=O)N3CCCC3)nn12	none (no result: TRb SRC2 PPI, GoLoco inh red, RECQ1 helicase, TexasRed fluor)
O=S(=O)(NCc1ccc(Cl)cc1)c1ccc2[nH]c3c(c2c1)CCCC3	TexasRed fluor 25µM[quencher] (no result: GoLoco inh red, RECQ1 helicase)
O=S(=O)(NCc1ccc(F)cc1)c1ccc2[nH]c3c(c2c1)CCCC3	none (no result: GoLoco inh red, RECQ1 helicase)
O=c1c2ccccc2sn1-c1cc(S(=O)(=O)N2CCOCC2)ccc1N1CCOCC1	GoLoco inh red 3.5µM (no result: TRb SRC2 PPI, ERG Ets-DNA blk, TexasRed fluor)
